PME-1 inh – blocks human protein phosphatase methylesterase 1; Q9Y570; recombinant PME-1, FP-Rh probe fluorescence polarization; inhibition, % at 5.9 µM; 320,000 tested, 0.53% active; AID 2130;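 active means inhibition above the campaign mean of all compounds plus 3 SD, cut at about 26% in these data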;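 further: competitive labeling of PME-1 active site by serine hydrolase directed probe; 0% = PME-1 with DMSO and 100% = wells lacking PME-1 enzyme; inhibitors block probe labeling so polarization falls and inhibition rises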
Target sequence (Q9Y570 whole entry, looked up): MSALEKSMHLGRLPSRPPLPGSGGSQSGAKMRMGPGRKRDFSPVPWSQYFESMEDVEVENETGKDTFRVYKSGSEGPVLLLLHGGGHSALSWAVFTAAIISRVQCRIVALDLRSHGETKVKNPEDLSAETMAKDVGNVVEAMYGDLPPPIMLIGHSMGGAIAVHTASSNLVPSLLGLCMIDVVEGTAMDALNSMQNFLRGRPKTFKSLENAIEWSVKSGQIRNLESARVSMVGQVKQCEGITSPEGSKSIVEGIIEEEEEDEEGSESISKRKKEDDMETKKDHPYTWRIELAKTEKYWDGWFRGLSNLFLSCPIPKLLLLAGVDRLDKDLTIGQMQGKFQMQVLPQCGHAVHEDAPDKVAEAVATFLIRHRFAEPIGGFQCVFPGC
pPAFAH inh – inhibitors of human plasma PAF acetylhydrolase (pPAFAH) | Q13093 | recombinant pPAFAH, FP-rhodamine probe fluorescence polarization | inhibition, % at 3.39 µM | 330,000 tested, 1.5% active | AID 463082;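 active means inhibition above the mean inhibition across the screen plus 3 SD, cut at about 25% in these data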;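 further: inhibitors block binding of the rhodamine activity-based probe so polarization drops; 0% = enzyme with DMSO and 100% = wells lacking pPAFAH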
PAFAH1B2 FP inh – blocks human PAF acetylhydrolase 1b catalytic subunit 2; recombinant PAFAH1B2, FP-rhodamine activity probe, fluorescence polarization; inhibition, % at 3.39 µM; 340,000 tested, 1.2% active; P68402;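 active means inhibition above the mean of all tested compounds plus 3 SD, cut at about 24% in these data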;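 further: 0% = enzyme with DMSO and 100% = wells lacking PAFAH1B2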
Target sequence (P68402 whole entry, looked up): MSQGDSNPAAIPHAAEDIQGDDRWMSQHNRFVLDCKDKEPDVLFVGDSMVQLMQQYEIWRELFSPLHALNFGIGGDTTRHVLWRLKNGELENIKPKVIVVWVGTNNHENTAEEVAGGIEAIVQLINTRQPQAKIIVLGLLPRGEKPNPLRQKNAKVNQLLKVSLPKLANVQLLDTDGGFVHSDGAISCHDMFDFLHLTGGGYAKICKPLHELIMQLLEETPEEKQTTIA
PAFAH2 inh – PAFAH2 (human) inhibition; recombinant PAFAH2, FP-rhodamine activity probe, fluorescence polarization; 340,000 tested, 0.99% active; AID 492956; Q99487; inhibition, % at 3.39 µM;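 active means inhibition above the mean over all tested compounds plus 3 SD, cut at about 30% in these data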;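 further: inhibitors block probe labeling of enzyme so polarization drops; 0% = enzyme with DMSO and 100% = wells lacking PAFAH2 protein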
Fam108B inh – blocks mouse Fam108B hydrolase in RBBP9 counter-screen; inhibition, % at 9.51 µM; 300,000 tested, 0.33% active; recombinant Fam108B, FP-Rh probe fluorescence polarization; AID 1947;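 active means inhibition above the screen mean inhibition plus 3 SD, computed separately per campaign, cut at about 18% in these data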;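 further: inhibitors lower polarization as less probe binds the enzyme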
PAFAH1B3 inh – inhibitors of human PAFAH1B3; recombinant PAFAH1B3, FP-rhodamine probe, fluorescence polarization; inhibition, % at 3.39 µM; 340,000 tested, 0.28% active;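 active means inhibition above the screen-wide average of all tested compounds plus 3 SD, cut at about 25% in these data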;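 further: 0% = enzyme with DMSO only and 100% = wells lacking PAFAH1B3 protein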
PAFAH2 confirm – confirmation of human PAFAH2 inhibitors; recombinant PAFAH2, FP-rhodamine activity probe, fluorescence polarization; 2,300 tested, 65% active; shares compounds with PAFAH2 inh; inhibition, % at 3.39 µM; AID 493030;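 active means mean inhibition over three repeats above a set limit taken from the earlier primary screen, cut at about 30% in these data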;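 further: inhibitor blocks binding of rhodamine activity probe so polarization falls; 0% = enzyme with DMSO and 100% = wells lacking PAFAH2 protein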
Active calls of the source: *; x = no result shown. Most compounds without a hit are left out; they make up all but 2.9% or so of the library.

SMILES	PME-1 inh	pPAFAH inh	PAFAH1B2 FP inh	PAFAH2 inh	Fam108B inh	PAFAH1B3 inh	PAFAH2 confirm
COc1cc(NC(=O)c2onc(C)c2Cl)cc(OC)c1OC	-6.5	4.2	1.3	-12.8	0.2	5.8	x
COc1ccc(C(=O)O/N=C2\CCS(=O)(=O)c3sccc32)cc1	7.2	9.4	2.0	89.1*	2.0	10.1	83.4*
Cc1cc(=O)[nH]c(SCC(=O)NC(C)C2CC3CCC2C3)c1C#N (stereo unspecified)	0.4	22.6	18.2	8.5	1.8	-0.2	x
CC(C)=CC(=O)OCC(=O)Nc1ccc(Cl)cc1	4.8	13.4	2.8	80.1*	-3.7	3.7	77.8*
COc1cc(OC)c(NS(=O)(=O)c2cc(C(=O)OCC(=O)NCC3CCCO3)ccc2OC)cc1Cl (stereo unspecified)	-2.1	-3.3	9.3	70.5*	-3.8	14.0	52.1*
CCN(CC)S(=O)(=O)c1ccc(O)c(C(=O)OCC(=O)N2c3ccccc3CC2C)c1 (stereo unspecified)	6.2	16.3	16.2	75.4*	-5.1	2.3	74.7*
CCc1ccc(OC2=NS(=O)(=O)c3ccccc32)cc1	x	x	2.5	0.1	x	7.8	x
O=C(COC(=O)/C=C/c1cccs1)Nc1ccc(Cl)cc1F	x	5.0	4.2	52.0*	x	-1.0	58.0*
Cc1cc(C)c(S(=O)(=O)N2CCN(C(=O)N3CCCCC3)CC2)c(C)c1	-0.3	1.3	-2.8	33.6*	-0.8	7.6	29.8*
CN(C)S(=O)(=O)c1cccc(C(=O)OCC(=O)NCc2ccccc2)c1	4.8	15.1	2.4	29.9*	-2.4	3.8	13.0
COc1ccc(C(=O)NN/C(=N/S(=O)(=O)c2ccc(C)cc2)c2ccccc2)cc1	-8.4	2.6	6.9	6.3	3.3	7.0	x
CCN(CC)c1ccc(C(=O)OCC(=O)Nc2ccccc2-c2ccccc2)cc1	7.8	19.9	-4.3	76.6*	-3.5	5.2	51.4*
Nc1ncn(CC(=O)c2ccccc2)n1	0.3	0.4	3.5	0.2	0.7	5.2	x
Cc1csc(Sc2ccc(C(=O)OCC(=O)Nc3ccc(F)cc3[N+](=O)[O-])cc2[N+](=O)[O-])n1	9.3	5.3	-0.1	33.5*	2.6	6.2	17.6
N/C(Cc1ccc(Cl)cc1)=N\OC(=O)C1CCCCC1	-0.5	0.9	3.4	40.5*	3.3	10.6	41.7*
Cc1nn(-c2ccc(F)cc2)c(Cl)c1C(=O)N(C)CC(=O)Nc1cccc(F)c1	3.3	-1.7	-2.2	-0.9	-0.2	2.7	x
Cc1cccc(C(=O)NC2CC3CCC(C2)N3C)c1 (stereo unspecified)	x	x	4.8	0.1	x	7.2	x
COc1ccccc1CCC(=O)Nc1ccc2c(c1)CN(Cc1ccc(C)o1)CC2	3.0	15.4	2.9	11.2	-6.3	2.3	x
COc1ccc(C(=O)OCC(=O)NCC2CCCO2)c(F)c1 (stereo unspecified)	-2.2	8.5	3.5	37.9*	x	3.9	33.6*
CCN(CC)c1ccc(S(=O)(=O)N2CCOCC2)cc1NC(=O)COC(=O)/C=C/c1ccc(O)c(OC)c1	x	x	-0.1	65.0*	x	2.5	66.3*
Cc1ccc(S(=O)(=O)N(C)C)cc1NC(=O)COC(=O)CC1CCCC1	7.5	11.3	3.3	32.2*	-3.6	3.9	27.1
Cc1ccc(C(CNS(=O)(=O)c2ccc([N+](=O)[O-])cc2)N2CCN(C)CC2)cc1 (stereo unspecified)	5.9	1.7	5.2	-7.0	0.9	-2.5	x
C=CCOc1ccc(/C=C/C(=O)OCC(=O)NCc2cccs2)cc1	-5.6	4.4	-2.1	38.1*	-2.1	-1.5	41.0*
COc1ccc(-c2nc(SCC(=O)NC3CCCC3)c(-c3ccc(OC)cc3)[nH]2)cc1	17.8	3.7	1.9	0.8	2.5	11.4	x
CCc1ccc(NC(=O)CSc2nc(=O)n(CCN(C)C)c3c2CCCC3)cc1	1.3	-0.3	1.1	-2.8	5.4	8.5	x
SMILES	PME-1 inh	pPAFAH inh	PAFAH1B2 FP inh	PAFAH2 inh	Fam108B inh	PAFAH1B3 inh	PAFAH2 confirm
CCCCn1c(N)c(N(CCOC)C(=O)CSCc2ccc(C)cc2)c(=O)[nH]c1=O	4.2	1.1	5.0	6.5	-0.3	-3.7	x
CC(=O)c1cccc(NC(=O)COC(=O)c2cccc(N3C(=O)c4ccccc4C3=O)c2)c1	-3.6	0.9	-1.1	51.7*	-4.0	5.8	46.1*
COc1cccc(/C=C/C(=O)OCC(=O)NCc2ccco2)c1OC	1.9	9.5	0.3	65.6*	-0.1	7.1	53.2*
O=Cc1cc(-c2ccccc2)[nH]c1-c1ccccc1	-6.2	-3.4	1.7	-3.3	3.0	7.2	x
O=C(CC12CC3CC(CC(C3)C1)C2)NCC(=O)N1CCCC1	-3.2	12.6	8.4	75.3*	0.0	0.5	70.6*
O=C(CN1C(=O)C(=O)N(Cc2ccco2)C1=O)NC1CCCCC1	-1.9	-1.4	3.5	-1.1	1.4	-0.9	x
CNC(=O)C1CC(=O)N(c2ccc(OCC(=O)N3CCCC3)cc2)C1 (stereo unspecified)	0.4	-2.5	1.4	-1.1	-0.2	5.6	x
CC(NC(=O)COC(=O)c1cc(Cl)nc(Cl)c1)c1ccccc1 (stereo unspecified)	7.1	5.2	3.3	1.9	-6.8	-0.8	x
CC(=O)Nc1ccc(NC(=O)CC23CC4CC(CC(C4)C2)C3)cc1	-7.6	3.9	10.2	13.2	1.2	8.6	x
C=CCn1c(N)c(C(=O)OCCC)c2nc3ccccc3nc21	4.0	-0.3	6.1	-7.4	0.2	18.9	x
O=C(O)c1ccc(/C=N/NC(=O)c2ccc(NS(=O)(=O)c3cccs3)cc2)cc1	-9.2	2.3	-2.0	-2.7	-2.4	11.4	x
CCN(CC)C(=O)CSc1nc2c(sc(=S)n2-c2ccccc2OC)c(=O)n1-c1ccccc1	6.3	8.2	1.1	38.2*	6.5	-1.9	9.3
O=C(COC(=O)/C=C/c1ccc2c(c1)OCO2)NC1CC1	2.6	5.4	4.9	56.3*	-1.9	-5.1	40.7*
O=C(CCCOc1ccccc1)NN1C(=O)NC2(CCCCC2)C1=O	2.5	5.7	3.8	0.4	0.7	0.8	x
O=C(N/N=C/c1ccc([N+](=O)[O-])o1)c1cc2c(ccc3ccccc32)o1	x	x	2.2	16.6	x	2.0	x
Cc1occc1C(=O)OCC(=O)Nc1ccc(F)cc1	-2.8	7.1	0.8	72.7*	-4.3	4.7	61.8*
COc1ccc(CN2CCN(CCSc3ccc(C)cc3)CC2)c(OC)c1OC	-1.8	6.5	3.0	7.9	1.7	8.0	x
CCN(CC)c1ccc(C(=O)OCC(=O)Nc2sccc2C#N)cc1	-2.4	8.9	-3.4	46.6*	-3.1	-6.3	53.7*
CCOC(=O)c1sc(=S)n(-c2ccccc2)c1N(C(C)=O)C(C)=O	4.3	2.6	0.2	35.5*	-1.4	-4.1	18.4
CSc1ccccc1NC(=O)c1ccc(N2CC3CC(C2)c2cccc(=O)n2C3)c(NC(=O)c2ccncc2)c1 (stereo unspecified)	-2.7	3.4	0.5	1.7	-0.6	1.2	x
Cc1ccc(NC2(C#N)CCCC2)cc1	x	x	4.5	7.8	x	12.9	x

Bioassay records (PubChem)
